# Reference: PubChem BioAssay (Tox21)
# Unmarked numbers belong to inactive results. Results filed as inconclusive are left out. Entries that show only a call come without a potency. Active and inactive are the calls of the source. Unless noted, calls come from the whole dose curve; as a rule, active = well fitted curve in the direction sought with a large enough effect in the repeat runs; inconclusive = weak or mixed curves; inactive = no such curve, though single readings can be large; an effect the other way counts as inactive or inconclusive.
# Key:
# [1] = qHTS assay for small molecule agonists of the p53 signaling pathway (AID 651631; calls by dose curve; note: nearly all actives have a fitted effect of over 15% in size)
# Procedure, shortened: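 Agonist mode screen using a stably integrated beta-lactamase gene under p53 response elements in HCT-116 cells. Compound exposure lasts 16 h at 37 °C; fluorescence intensity is measured following 2 h FRET substrate loading.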
# [2] = qHTS assay for small molecules that induce genotoxicity in human embryonic kidney cells expressing luciferase-tagged ATAD5 (AID 651632); note: nearly all actives have a fitted effect of over 15% in size; note: potency is the fitted concentration of half-maximal effect
# Procedure, shortened: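 HEK293T cells carrying a luciferase reporter tagged to ATAD5 were exposed to compound or DMSO vehicle for 16 hr at 37C, 5% CO2. Amplite was added, and after 30 min at room temperature luciferase activity was read as a marker of ATAD5 induction.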
# [3] = qHTS assay for small molecule agonists of the p53 signaling pathway - cell viability (AID 651633; calls by dose curve;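 note: p53RE-bla HCT reporter cells with a stable beta-lactamase p53 reporter; series mostly up to about 83 µM; nearly all actives have a fitted effect of over 30% in size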)
# Procedure, shortened: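 p53RE-bla cells, seeded at 4,000 per well and rested 5 h at 37 C/5% CO2, received compounds in DMSO for 16 h at 37 C. CellTiter-Glo was then added, and luminescence was read after 30 min at room temperature to gauge cytotoxicity.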
# [4] = qHTS assay for small molecules that induce genotoxicity in human embryonic kidney cells expressing luciferase-tagged ATAD5 - cell viability (AID 651634; calls by dose curve; note: nearly all actives have a fitted effect of over 25% in size)
# Procedure, shortened: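 HEK293T cells expressing luciferase-tagged ATAD5 were exposed to compound or DMSO for 15.5 hr at 37C, 5% CO2. Viability was then read as live-cell protease activity by CellTiter-Fluor fluorescence after 30 min at 37C.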
# [5] = qHTS assay for small molecule disruptors of the mitochondrial membrane potential - cell viability (AID 720634; calls by dose curve;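 note: human HepG2 liver cancer cells; series mostly up to about 83 µM; nearly all actives have a fitted effect of over 20% in size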)
# Procedure, shortened: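 HepG2 cells seeded overnight at 37 C, then exposed to compound or DMSO for 1 hr at 37 C, 5% CO2. m-MPI dye added, then CellTiter-Glo for 30 min at room temperature; viability read as ATP luminescence.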
# [6] = qHTS assay for small molecule disruptors of the mitochondrial membrane potential (AID 720635); note: potency is the fitted concentration of half-maximal effect
# Procedure, shortened: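 HepG2 cells (2,000/well) attached overnight at 37C, then took compound for 1 hr at 37C, 5% CO2. Mito-MPS dye was added for 30 min; fluorescence was read at 490/535 nm (monomers) and 540/590 nm (aggregates).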
# [7] = qHTS assay to test for compound auto fluorescence at 590 nm (red) in HepG2 cells (AID 720674)
# Procedure, shortened: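 Rose Bengal sodium served as the red fluorophore standard. HepG2 monolayers (overnight attachment, MEM with 10% FBS) were exposed to test compounds for 1 hr at 37 C and read at Ex 540/Em 590 nm.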
# [8] = qHTS assay to test for compound auto fluorescence at 460 nm (blue) in HEK293 cells (AID 720678)
# Procedure, shortened: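 HEK293 cells (2,000/well, medium with 10% dialyzed FBS) attached 4-5 hr, then exposed to compound overnight at 37C, 5% CO2. Blue fluorescence read at 405/460 nm, with triamterene as reference fluorophore.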
# [9] = qHTS assay to test for compound auto fluorescence at 590 nm (red) in HEK293 cells (AID 720679)
# Procedure, shortened: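 HEK293 cells (2,000/well, 10% dialyzed FBS) attached 4-5 hr, then dosed with compound or DMSO and incubated overnight at 37C, 5% CO2. Red fluorescence read at 540/590 nm, Rose Bengal sodium as reference fluorophore.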
# [10] = qHTS assay to test for compound auto fluorescence at 535 nm (green) in HepG2 cells (AID 720675)
SMILES,Potency [1],Potency [2],Potency [3],Potency [4],outcome [5],Potency [6],outcome [7],outcome [8],outcome [9],outcome [10],"fluorescence, relative to Rose Bengal [7]","fluorescence, % of triamterene [8]","fluorescence, % of fluorescent control [9]"
CC(C)(C#N)Nc1nc(Cl)nc(NC2CC2)n1,inactive,inactive,inactive,inactive,inactive,inactive,inactive,inactive,inactive,,,,
CC(=O)Oc1cccc(C)c1,inactive,inactive,inactive,inactive,inactive,inactive,,inactive,inactive,inactive,,,
C[N+]1(C)CCCC(OC(=O)C(O)(c2ccccc2)c2ccccc2)C1 (stereo not given),inactive,inactive,inactive,inactive,inactive,inactive,,,,,0.011% [at 18.6 µM],0.0818% [at 18.6 µM],0.215% [at 18.6 µM]
CC(=O)N1C[C@H](O)C[C@H]1C(=O)O,inactive,inactive,inactive,inactive,inactive,inactive,inactive,inactive,inactive,inactive,,,
C[N+](C)(C)CCCCCCCCCC[N+](C)(C)C,inactive,inactive,inactive,inactive,inactive,,inactive,inactive,inactive,inactive,,,
CCN(C=O)CC,inactive,inactive,inactive,inactive,inactive,inactive,inactive,inactive,inactive,,,,
COc1cc(-c2ccc(=O)[nH]n2)ccc1OC(F)F,inactive,13.3 µM (active),inactive,inactive,inactive,inactive,,inactive,inactive,inactive,,,
CCCCOCCOC(=O)CCCCCCCCC(=O)OCCOCCCC,inactive,inactive,inactive,inactive,inactive,,inactive,inactive,inactive,inactive,,,
CCCc1nn(C)c2c(=O)[nH]c(-c3cc(S(=O)(=O)N4CCN(C)CC4)ccc3OCC)nc12,inactive,inactive,inactive,inactive,inactive,,inactive,inactive,inactive,inactive,,,
Cc1cccc(C)c1NC(=O)CC12CCCN1CCC2,inactive,inactive,inactive,inactive,inactive,inactive,inactive,inactive,inactive,inactive,,,
CCC1C(=O)OCC1Cc1cncn1C (stereo not given),inactive,inactive,inactive,inactive,inactive,inactive,inactive,inactive,inactive,inactive,,,
[K+],inactive,inactive,inactive,inactive,inactive,,inactive,inactive,inactive,inactive,,,
C[N+](C)(CCOc1ccccc1)Cc1cccs1,inactive,inactive,inactive,inactive,inactive,inactive,inactive,inactive,inactive,inactive,,,
Clc1cc(Cl)cc(Cl)c1,inactive,inactive,inactive,inactive,inactive,inactive,inactive,inactive,inactive,inactive,,,
c1ccc2sc(SN3CCOCC3)nc2c1,inactive,inactive,inactive,inactive,inactive,,inactive,inactive,inactive,inactive,,,
[O-][n+]1cccc(CO)c1,inactive,inactive,inactive,inactive,inactive,inactive,inactive,,inactive,inactive,,,
COc1ccc2cc1Oc1cc3c(cc1OC)CC[N+](C)(C)[C@H]3Cc1ccc(cc1)Oc1c(OC)c(OC)cc3c1[C@@H](C2)[N+](C)(C)CC3,inactive,inactive,inactive,inactive,inactive,inactive,inactive,,inactive,inactive,,,
CCCCCCCCCCCCCCCCCCO,inactive,inactive,inactive,inactive,inactive,inactive,,inactive,inactive,inactive,,,
CC[C@H]1OC(=O)[C@H](C)[C@@H](O[C@H]2C[C@@](C)(OC)[C@@H](O)[C@H](C)O2)[C@H](C)[C@@H](O[C@@H]2O[C@H](C)C[C@H](N(C)C)[C@H]2O)[C@](C)(OC)C[C@@H](C)C(=O)[C@H](C)[C@@H](O)[C@]1(C)O,inactive,inactive,inactive,inactive,inactive,inactive,inactive,inactive,inactive,inactive,,,
CN1[C@@H]2CC[C@H]1CC(OC(=O)C(O)c1ccccc1)C2 (stereo not given in full),inactive,inactive,inactive,inactive,inactive,inactive,inactive,inactive,inactive,inactive,,,
COc1cc2c(cc1OC)-c1cc3ccc(OC)c(OC)c3c[n+]1CC2,inactive,inactive,inactive,inactive,inactive,17.4 µM (active),inactive,inactive,inactive,,,,
CC(C)(CCC(=O)O)C(=O)O,inactive,inactive,inactive,inactive,inactive,inactive,,inactive,inactive,inactive,,,
